High-throughput results as filed in PubChem.
An excerpt weighted towards active compounds, which were near 3.7% of everything screened.
MazF activator: activators of E. coli MazEF toxin-antitoxin RNase, primary screen, biochemical, fluorescence, uHTS | Endoribonuclease toxin MazF (Escherichia coli (strain K12)), P0AE70 | FAM/BHQ RNA-DNA oligo cleavage fluorescence, 5 h | activation, % at 20 µM | 0.32% of 350,000 active | AID 504720, 2011; in the data active = activation above about 50%
Anthrax LF prot: Bacillus anthracis LF protease inhibitors, primary screen, biochemical, multiplex microsphere, MLPCN library. multiplex microsphere protease cleavage assay. inhibition, % at 10 µM. 0.12% of 360,000 active; in the data active = inhibition above about 30%; inconclusive = no clear call, values can overlap the other calls; also: plate controls were buffer without enzyme for full effect and enzyme alone for no effect
Target sequence (P15917 whole entry, looked up): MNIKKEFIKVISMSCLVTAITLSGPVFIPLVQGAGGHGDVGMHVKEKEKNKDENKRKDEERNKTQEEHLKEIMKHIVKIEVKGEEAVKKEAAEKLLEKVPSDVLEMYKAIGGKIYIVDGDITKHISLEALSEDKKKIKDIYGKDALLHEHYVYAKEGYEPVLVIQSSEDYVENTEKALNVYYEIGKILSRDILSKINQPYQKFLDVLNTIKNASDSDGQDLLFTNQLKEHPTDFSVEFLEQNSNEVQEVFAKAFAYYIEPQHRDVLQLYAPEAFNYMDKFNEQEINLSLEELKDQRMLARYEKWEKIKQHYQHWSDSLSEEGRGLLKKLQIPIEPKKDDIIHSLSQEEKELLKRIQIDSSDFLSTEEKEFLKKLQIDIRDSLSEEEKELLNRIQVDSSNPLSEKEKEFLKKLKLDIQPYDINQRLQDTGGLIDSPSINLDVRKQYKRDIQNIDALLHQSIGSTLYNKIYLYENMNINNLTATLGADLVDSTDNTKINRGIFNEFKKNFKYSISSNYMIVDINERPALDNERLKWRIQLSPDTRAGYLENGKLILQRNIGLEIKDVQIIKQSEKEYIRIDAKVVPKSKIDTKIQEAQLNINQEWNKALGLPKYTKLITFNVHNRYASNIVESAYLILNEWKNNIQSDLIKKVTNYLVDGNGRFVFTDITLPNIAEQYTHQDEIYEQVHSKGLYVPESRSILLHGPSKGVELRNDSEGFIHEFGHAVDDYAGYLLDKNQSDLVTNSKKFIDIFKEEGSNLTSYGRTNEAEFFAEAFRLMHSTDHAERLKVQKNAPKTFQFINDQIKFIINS
BoNT A protease: BoNT/A light chain protease inhibitors, primary screen, biochemical, flow cytometry, MLPCN library | inhibition, % at 10 µM | AID 588499, 2011 | multiplex microsphere protease substrate cleavage | Botulinum neurotoxin type A light chain protease (Clostridium botulinum A str. ATCC 3502) | 0.17% of 360,000 active; in the data active = inhibition above about 30%; inconclusive = no clear call, values can overlap the other calls; also: plate controls were buffer without enzyme for full effect and enzyme alone for no effect
BoNT F protease: BoNT/F light chain protease inhibitors, primary screen, biochemical, flow cytometry, MLPCN library; Multiplex microsphere protease cleavage assay; 0.22% of 360,000 active; inhibition, % at 10 µM; in the data active = inhibition above about 35%, passing the limit was not always enough; inconclusive = no clear call, values can overlap the other calls; also: plate controls were buffer without enzyme for full effect and enzyme alone for no effect
Bead autofluor: counter-screen for toxin protease inhibitors: compound fluorescence; AID 624483; fluorescence intensity (no concentration beside the values); 3.1% of 360,000 active; compound autofluorescence counterscreen, microsphere flow cytometry; stronger effect = higher value; in the data active = fluorescence intensity above about 16000; inconclusive = no clear call, values can overlap the other calls
BoNTA LC inh 2: BoNT/A light chain protease inhibitors, confirmation, biochemical, flow cytometry, cherry pick 2; 10% of 150 active; multiplex microsphere protease cleavage assay; shares compounds with BoNT A protease; inhibition, % at 10 µM; in the data active = inhibition above about 24%
Anthrax LF CP2: Bacillus anthracis LF protease inhibitors, confirmation, biochemical, multiplex microsphere; shares compounds with BoNT A protease; multiplex microsphere protease cleavage assay; inhibition, % at 10 µM; 7% of 150 active; AID 602327, 2012
BoNT-F LC CP2: BoNT/F light chain protease inhibitors, confirmation, biochemical, flow cytometry, cherry pick 2 | inhibition, % at 10 µM | 7% of 150 active | shares compounds with BoNT A protease | multiplex microsphere protease cleavage assay
* = called active by the depositor; ? = inconclusive; · = no result given. Rule as the data show it, unless noted: active = inhibition above about 25%; inactive = the rest.

SMILES | MazF activator | Anthrax LF prot | BoNT A protease | BoNT F protease | Bead autofluor | BoNTA LC inh 2 | Anthrax LF CP2 | BoNT-F LC CP2
COCc1cc(C)nc(N2CCN(Cc3ccccc3)CC2)c1C#N | -2 | -1 | 1 | 18 | 4486 | · | · | ·
Cc1cc2cc(CNC(=O)Cc3cccs3)ccc2n1C | -6 | -53 | 75* | -62 | 2301 | 20 | 9 | -23
O=C(O)CN1CCN(CC(=O)O)CCN(CC(=O)O)CCN(CC(=O)O)CC1 | 16 | 9 | 9 | 63* | 5999 | 6 | 4 | 48*
CCCCC(c1nc2ccccc2[nH]1)n1c(=O)c(-c2ccccc2)nc2cc(C)c(C)cc21 (stereo not drawn) | · | 34* | 30* | 5 | 3875 | 11 | 8 | 11
O=C(c1cnc(Cc2c[nH]c3ccccc23)c(I)c1)N1CCOCC1 | · | 0 | 0 | -2 | 3720 | · | · | ·
C(=N\n1cnnc1)/c1ccc(OCc2ccccc2)cc1 | -2 | 0 | 1 | 6 | 9724 | · | · | ·
O=C(OCC(=O)c1c[nH]c2ccccc12)c1cc(Br)ccc1O | -11 | -1 | 1 | -2 | 3144 | 2 | -1 | 8
CCCCCCCCC(c1nc2cc(C)c(C)cc2[nH]1)n1c(=O)c(-c2ccccc2Br)nc2ccccc21 (stereo not drawn) | · | 16 | 28 | 7 | 4821 | 28* | 2 | 19
Cc1cc2cc(CNC(=O)c3ccc(Br)o3)ccc2[nH]1 | -1 | -78 | 67* | -110 | 2858 | 23 | 18 | -18
COc1ccc(NC(=O)c2cc(S(=O)(=O)N3CCCC3)ccc2C)cn1 | -6 | 45* | 12 | 73* | 2946 | 1 | -2 | -1
COc1ccc(NC(=O)c2cc(S(=O)(=O)N3CCOCC3)ccc2C)cc1S(=O)(=O)N1CCCCC1 | 7 | 2 | 0 | 3 | 3883 | · | · | ·
OC(c1ccc(Cl)c(F)c1)c1ncc(-c2cccc3ccccc23)[nH]1 (stereo not drawn) | · | -5 | 0 | -4 | 2878 | · | · | ·
CCN(CC)c1ccc2cc(S(=O)(=O)c3ccc(C)cc3)c(=O)oc2c1 | -250 | 15 | 24 | -5 | 2271 | 5 | 5 | 2
Cc1cc2cc(CNC(=O)c3ccc(Br)o3)ccc2n1C | -12 | -24 | 62* | -61 | 2858 | 15 | 10 | -11
CC(C)Cc1ccc(C(C)C(=O)OCC(=O)c2c[nH]c3ccccc23)cc1 (stereo not drawn) | -23 | -1 | 0 | 3 | 11396 | 2 | -1 | 6
COc1cc(CC(=O)OCC(=O)NCCc2ccc(S(N)(=O)=O)cc2)cc(OC)c1OC | -6 | 0 | 0 | 2 | 3639 | · | · | ·
Cc1c(C(=O)NCc2ccc3c(c2)cc(C)n3C)cccc1[N+](=O)[O-] | -8 | -100 | 78* | -88 | 1750 | 6 | 3 | -8
Cc1cc2cc(CNC(=O)Nc3cccc(Cl)c3)ccc2n1C | 3 | -137 | 48* | -140 | 1277 | 8 | 9 | 10
COc1ccc(-c2nnc3ccc(SCC(=O)NCc4ccco4)nn23)cc1 | 3 | 3 | 0 | 7 | 8467 | · | · | ·
Cc1nc2c(o1)C(=O)c1ccccc1C2=Nc1ccccc1 | 12 | -8 | 0 | -5 | 2983 | · | · | ·
COc1cccc(-c2cnc3c(NC(C)=O)cc(-c4ccc(C(=O)N5CCOCC5)cc4)cn23)c1 | · | -9 | 0 | -7 | 4247 | · | · | ·
Cc1ccccc1CS(=O)(=O)CCC(=O)NCCCN1CCN(c2ccccc2F)CC1 | -8 | 3 | 1 | -3 | 2456 | · | · | ·
c1ccc(-c2nnc3sc(-c4ccncc4)nn23)cc1 | 8 | -2 | 0 | -4 | 9878 | · | · | ·
O=C(COc1ccccc1)OCC(=O)c1c[nH]c2ccccc12 | 7 | -5 | 0 | 0 | 2839 | 1 | 1 | 3
CC(C)NC(=O)C1(c2ccccc2)CCOCC1 | -2 | -5 | 1 | 0 | 2499 | · | · | ·
SMILES | MazF activator | Anthrax LF prot | BoNT A protease | BoNT F protease | Bead autofluor | BoNTA LC inh 2 | Anthrax LF CP2 | BoNT-F LC CP2
Cc1ccc(S(=O)(=O)NCc2ccc3[nH]c(C)cc3c2)cc1 | 8 | 0 | 20 | -42 | 4738 | 1 | -1 | 3
Cc1nn(-c2ccccc2)c2c1C(c1ccc3c(c1)OCO3)SCC(=O)N2 (stereo not drawn) | 7 | -2 | 0 | -6 | 12596 | · | · | ·
O=C(CN1C(=O)NC2(CCCC2)C1=O)Nc1cc(Cl)ccc1Oc1ccccc1 | -3 | 6 | 0 | -4 | 3632 | · | · | ·
COc1ccccc1NS(=O)(=O)c1cccc(C(=O)N2CCCCCCC2)c1 | -3 | -6 | 2 | 2 | 4255 | · | · | ·
COc1ccc(S(=O)(=O)Nc2ccc(NC(C)=O)cc2)cc1Cl | 6 | 1 | 1 | -3 | 4604 | · | · | ·
CCOC(=O)C1=C(C)OC(=Cc2ccccc2)C1=O | 4 | 4 | 0 | -2 | 3955 | · | · | ·
Cc1cc2cc(CNC(=O)c3cccc([N+](=O)[O-])c3)ccc2[nH]1 | 3 | -49 | 79* | -64 | 2875 | 27* | -1 | 14
Cc1noc(C)c1-c1ccc(C(=O)NCCN2CCOCC2)c2occc12 | · | -5 | -1 | -4 | 3634 | · | · | ·
Cc1ccc(C(=O)OCC(=O)c2c[nH]c3ccccc23)cc1 | 6 | 1 | 0 | -6 | 2547 | 4 | 3 | 14
COc1ccc2cc(C3=CC(=O)CC(C)(C)C3=O)ccc2c1 | -20 | 32* | 26 | 22 | 3419 | 9 | 6 | 4
CCC1NC(=O)c2cccnc2-n2c1nc1ccc(F)cc1c2=O (stereo not drawn) | 2 | -2 | 0 | 0 | 3018 | · | · | ·
Cc1cc(Br)ccc1SCC(=O)OCC(=O)Nc1ccc2[nH]c(=O)[nH]c2c1 | 16 | 36* | 11 | 62* | 3972 | 2 | 0 | 12
Cc1cccc(NC(=O)NCc2ccc3c(c2)cc(C)n3C)c1 | 4 | -131 | 58* | -149 | 1708 | 21 | 3 | -37
COc1ccc(C(=O)OCC(=O)c2c[nH]c3ccccc23)cc1OC | 4 | 39* | 37* | -11 | 5543 | 28* | 3 | -11
Cc1cc2cc(CNC(=O)C3CCCC3)ccc2n1C | 1 | 1 | 45* | -32 | 3369 | 4 | 4 | -2
Cc1ccc(N2CC(C(=O)NCCS(=O)(=O)N3CCN(c4ccccc4)CC3)CC2=O)cc1C (stereo not drawn) | 6 | 0 | -1 | -5 | 5969 | · | · | ·
CCOC(=O)C1=C(c2ccccc2)NC(=O)N(C(C)=O)C1c1cccc([N+](=O)[O-])c1 (stereo not drawn) | -17 | -2 | 0 | 0 | 2125 | · | · | ·
